miR122 inh = miR-122 inhibition in Huh7 cells. Huh7 miR-122 Renilla luciferase sensor, 48 h; neutral wells = 0, positive control = 100. 340,000 compounds, 0.3% hits. activation (reporter increase), % at 12.5 µM;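 active means mean replicate activation score at least 90 and every replicate individually at or above 90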;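 further: higher luciferase means less miR-122 activity so hits act as miR-122 inhibitors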
Statin myotox sup = suppressors of simvastatin-induced myotoxicity in C2C12 myotubes; ATP luminescence, 48 h; scaled: DMSO 0, geranylgeraniol control 100; rescue of ATP level, % at 7.49 µM; 330,000 compounds, 0.78% hits;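 active means mean ATP rescue above about 67%, or every replicate alone reaching that limit, limit read from the data, passing the limit was not always enough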;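 further: myotubes were challenged with 10 µM simvastatin during compound exposure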
INS-1E GSIS act = GLuc luminescence reporter in INS-1E cells, primary screen for activators of glucose-dependent secretion of insulin; INS-1E GLuc reporter insulin secretion, 2-3 h; activation, % at 16.6 µM; 370,000 compounds, 0.61% hits; AID 743287;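 active means lowest replicate activation of at least 40%, so every replicate reaches that level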
EWS-Fli inh = inhibitors of EWS/Fli oncoprotein transcriptional activity; A673 NR0B1-luciferase reporter, viability-normalised; inhibition, % at 12.6 µM; 350,000 compounds, 0.67% hits;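 active means mean inhibition of at least 50% after viability correction, with every replicate also passing that limit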;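 further: firefly luciferase signal divided by Alamar Blue viability fluorescence both relative to DMSO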
HIV Env fusion = inhibitors of HIV Env-mediated cell fusion | HeLa-JRFL Env/CEM21 cell fusion, luciferase | inhibition, % at 12.3 µM | 360,000 compounds, 1.1% hits | AID 651610;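 active means mean replicate inhibition score of at least 50 and every replicate individually at or above 50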
PAX8 inh HTS = PAX8 transcriptional activity inhibition. RMG-I TPO-luciferase reporter, SteadyGlo, 24 h. 360,000 compounds, 1.2% hits. inhibition, % at 12.6 µM. AID 652154;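 active means mean replicate inhibition at least 60% with every replicate also reaching 60%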;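 further: luciferase light reporting Pax8 driven TPO promoter activity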
Hits are given with their value; – = inactive; ? = inconclusive; · = no result shown; [ ] = remark or other dose. In the library only some 3.1% were active in any assay of this set; here they are far more common.

SMILES	miR122 inh	Statin myotox sup	INS-1E GSIS act	EWS-Fli inh	HIV Env fusion	PAX8 inh HTS
CC(C)[C@@H]1C(=O)N[C@@H](c2ccc3c(c2)OCO3)CC=CC[C@@H](C)Oc2ccccc2C(=O)N1C (mixture of isomers)	·	·	–	·	·	·
CC(C)COc1ccc(Br)cc1CNC(C)(C)C	·	·	51	–	–	–
C[C@@H]1CN([C@H](C)CO)C(=O)c2cc(NC(=O)Cc3cn(C)c4ccccc34)ccc2O[C@@H]1CN(C)Cc1ccc(-c2ccccc2)cc1	–	–	–	–	–	·
COc1ccc(NS(=O)(=O)c2ccc3c(c2)OCCO3)cc1OC	–	–	–	–	92.7	–
COc1ccccc1C(=O)NC(=S)Nc1cccnc1Cl	–	–	–	57	–	–
O=C(c1cc(Br)c(Br)s1)N1CCOCC1	·	–	–	–	63	–
COc1ccc(CN2CCn3nc(C(=O)NC(C)C)cc3C2=O)cc1	·	·	–	–	–	–
COCC(=O)N1C[C@@H]2[C@H](c3ccccc31)[C@@H](CO)N2C(=O)C1CCCCC1	–	–	–	–	·	–
CCOC(=O)Oc1c(OC)cc(C(=O)O[C@@H]2C[C@@H]3CN4CCc5c([nH]c6cc(OC)ccc56)[C@H]4C[C@@H]3[C@H](C(=O)OC)[C@H]2OC)cc1OC	–	–	·	–	–	74.9
Brc1ccc(CN2CCN(Cc3c[nH]c4ccccc34)CC2)cc1	·	–	–	–	–	–
O=C(C[C@H]1C=C[C@H](NC(=O)C2CCC2)[C@@H](CO)O1)NC1CCCCC1	·	–	–	–	–	·
COc1ccc(S(=O)(=O)N(C)C[C@@H]2Oc3ccc(NC(=O)C4CCCCC4)cc3CC(=O)N([C@@H](C)CO)C[C@@H]2C)cc1	–	–	–	–	65.7[16.7 µM]	–
C[C@@H]1CCCCO[C@H](CN(C)Cc2ccc(Cl)c(Cl)c2)[C@@H](C)CN([C@H](C)CO)C(=O)c2cc(NC(=O)Nc3ccccc3)ccc2O1	–	–	–	–	–	–
Cc1ccc(Cl)cc1NC(=O)Cn1cccc1	–	80.5	–	·	–	·
CCC(=O)NC(c1ccco1)c1cc(Cl)c2cccnc2c1O (stereo not drawn)	–	·	–	–	?	85.5
Cc1ccc(Cl)cc1NC(=O)CCC(=O)O	·	·	–	–	–	–
COc1ccc(NC(=O)CSc2nc3ccsc3c(=O)n2CCC(=O)O)cc1	–	–	–	–	60.1	–
C[C@@H]1CCCCO[C@@H](CN(C)CC2CCCCC2)[C@@H](C)CN([C@@H](C)CO)C(=O)c2cc(NC(=O)Nc3cccc4ccccc34)ccc2O1	–	·	–	77	–	–
O=C(c1ccccc1)c1ccc(-c2ccc(O)cc2)cc1	92	–	–	–	–	–
N#Cc1c(N)n(C2OC(CO)C(O)C2O)c2ncnc(N)c12 (stereo not drawn)	·	·	·	–	84.1	108.7
COc1ccc(-c2nc(C#N)c(NCC3CCCO3)o2)cc1 (stereo not drawn)	–	–	·	·	·	·
COCC(=O)Nc1ccc2c(c1)[C@@H]1C[C@@H](CC(=O)NCc3cccc(F)c3)O[C@@H](CO)[C@@H]1O2	–	–	–	–	–	–
CCC(=O)N1[C@@H]2c3ccc(C4=CCCC4)c(=O)n3C[C@H]1[C@H](CO)[C@H]2C(=O)N[C@@H](C)c1ccccc1	–	–	–	–	·	–
C[C@H](CO)N1C[C@H](C)[C@@H](CN(C)C(=O)Nc2cccc3ccccc23)OCCCC[C@H](C)Oc2ccc(NS(=O)(=O)c3ccc(Cl)cc3)cc2C1=O	–	?	–	–	–	–
O=C(N[C@H]1CC[C@H](CCNC(=O)c2ccccc2F)O[C@H]1CO)c1cnccn1	·	–	–	–	–	–
SMILES	miR122 inh	Statin myotox sup	INS-1E GSIS act	EWS-Fli inh	HIV Env fusion	PAX8 inh HTS
CC(C)(C)c1ccc(NC(=O)CON=C(N)c2ccccc2)cc1	–	–	–	–	–	–
C[C@H](CO)N1C[C@H](C)[C@H](CN(C)CC2CCCCC2)OCCCC[C@H](C)Oc2ccc(NC(=O)Nc3cccc4ccccc34)cc2C1=O	–	·	–	92	–	–
COc1ccccc1-c1cc(C(F)(F)F)nc(S(=O)(=O)CCCC(=O)O)n1	–	–	–	·	–	·
CCCOc1ccc(N2C(=O)CC(N(CCOC34CC5CC(CC(C5)C3)C4)C(C)=O)C2=O)cc1 (stereo not drawn)	–	–	–	–	57	–
COc1ccc(S(=O)(=O)Nc2ccc3c(c2)OCO3)cc1OC	–	–	43.3	·	–	·
C[C@H](NC(=O)c1ccco1)C(=O)Nc1nc(-c2ccccn2)cs1	·	·	–	–	–	–
CC(=O)N1[C@H](CO)[C@@H](c2ccccc2)C12CN(Cc1cc(F)ccc1F)C2	·	·	–	–	·	–
Cc1ccc(S(=O)(=O)N(C)C[C@@H]2OCCCC[C@@H](C)Oc3ccc(NC(=O)Nc4ccc(C(F)(F)F)cc4)cc3C(=O)N([C@H](C)CO)C[C@H]2C)cc1	–	·	–	–	57[16.7 µM]	–
COc1ccccc1NC(=O)N[C@@H]1C=C[C@@H](CC(=O)N[C@@H](C)c2ccccc2)O[C@@H]1CO	·	–	–	–	–	–
C[C@@H]1CN([C@H](C)CO)C(=O)Cc2cc(NS(=O)(=O)c3cn(C)cn3)ccc2O[C@@H]1CN(C)Cc1ccc(Cl)c(Cl)c1	–	–	–	–	–	–
C[C@@H]1CN([C@@H](C)CO)C(=O)Cc2cc(NS(C)(=O)=O)ccc2O[C@@H]1CN(C)C(=O)Nc1ccccc1	–	–	–	–	·	–
O=C(Nc1ccc2c(c1)[C@H]1C[C@@H](CC(=O)N3CCCCC3)O[C@@H](CO)[C@H]1O2)c1cccnc1	–	–	–	–	–	–
COc1ccc(S(=O)(=O)N2CCCCN3[C@@H](CO)[C@H](c4ccc(C#CCC(C)C)cc4)[C@@H]3C2)cc1	–	·	–	–	·	–
COC(=O)C1=C(C)N(Cc2ccc(C(F)(F)F)cc2)C(=NCC2CC2)NC1c1cccc(Cl)c1 (stereo not drawn)	·	·	·	–	–	68
COc1ccc([Si](C)(C)[C@@H]2[C@@H](CCO)O[C@]3(C(=O)N(C)c4ccccc43)[C@H]2C)cc1	·	·	·	–	–	80.6
CCC(=O)N1C[C@@H](C)[C@H](OC)CN(C)C(=O)c2ccc(NC(=O)c3ccno3)cc2OC[C@@H]1C	·	·	–	–	·	–
C[C@H](CO)N1C[C@H](C)[C@@H](CN(C)Cc2ccc3c(c2)OCO3)Oc2c(NC(=O)Nc3ccccc3)cccc2C1=O	95.4[16.7 µM]	–	–	–	·	–
Nc1c(N(CCC2=CCCCC2)C(=O)Cc2ccc(F)cc2)c(=O)[nH]c(=O)n1Cc1ccccc1	·	·	–	–	–	–
Cc1cc2ncn(-c3ncccc3[N+](=O)[O-])c2cc1C	–	–	–	58	–	–
CCCCOc1cccc(C(=O)O)c1	–	–	–	·	·	·
